Measurements as given in PMC5836133, “The intracellular immune receptor Rx1 regulates the DNA-binding activity of a Golden2-like transcription factor”.
In all, about 16,000 sequences were measured (“e-score”: median about -0.044, highest 2% from about 0.38 on). For the sample, the highest values were picked, then their nearest neighbours and some sequences at random.

Molecular target: T1, GST-NbGlk1(82-244) (Nicotiana benthamiana)
T1 chain: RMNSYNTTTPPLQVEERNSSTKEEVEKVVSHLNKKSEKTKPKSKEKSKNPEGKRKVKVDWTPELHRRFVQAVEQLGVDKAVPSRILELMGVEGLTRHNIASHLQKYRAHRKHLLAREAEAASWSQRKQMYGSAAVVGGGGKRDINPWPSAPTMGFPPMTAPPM
Assay: protein-binding microarray; NbGlk1 is a Golden2-like transcription factor of Nicotiana benthamiana; high values mean tight binding
Conditions: protein: recombinant; tags: GST (pTH6838); dsDNA, one strand shown
Work on ACTTAGAT yielded a binding signal of 0.257 ± 0.118 E-score.
AATTTCCT was tested, and the binding signal was 0.255 ± 0.00447 E-score.
With AGGCAAAT the binding signal was 0.238 ± 0.00762 E-score.
With ATCAAATC the binding signal was 0.36 ± 0.00877 E-score.
Sequence AAATCCCA has a binding signal of 0.4 ± 0.00412 E-score.
With AAATCCAA the binding signal was 0.426 ± 0.042 E-score.
AATCGGTA was tested, and the binding signal was 0.257 ± 0.0795 E-score.
Work on AGCAATCA yielded a binding signal of 0.321 ± 0.00992 E-score.
ATAGGATC showed a binding signal of 0.255 ± 0.0193 E-score.
In the case of ACAAGAAT, the binding signal is reported as 0.273 ± 0.0228 E-score.
Sequence ATAATCCC has a binding signal of 0.212 ± 0.0485 E-score.
For ATTTTTAC, the binding signal was 0.313 ± 0.0485 E-score.
AAATTTCA was tested, and the binding signal was 0.229 ± 0.0474 E-score.
Work on AAGATCGA yielded a binding signal of 0.225 ± 0.00987 E-score.
With AAGAATCA the binding signal was 0.3254 ± 0.00141 E-score.
In the case of AGAGATTC, the binding signal is reported as 0.434 ± 0.028 E-score.
Sequence AATCCGAC has a binding signal of 0.375 ± 0.0477 E-score.
ATAAAATA showed a binding signal of 0.22 ± 0.00301 E-score.
AGATTTAT was tested, and the binding signal was 0.261 ± 0.0998 E-score.
Work on AGATCCGG yielded a binding signal of 0.291 ± 0.0113 E-score.
For ACGCTGAT, the binding signal was 0.235 ± 0.108 E-score.
AAAAAATT gave a binding signal of 0.204 ± 0.0566 E-score.
Work on ATCTGGTA yielded a binding signal of 0.238 ± 0.087 E-score.
For ATCGAATC, the binding signal was 0.354 ± 0.00608 E-score.
With ATTGTGTG the binding signal was 0.203 ± 0.0438 E-score.
AATATCGT showed a binding signal of 0.322 ± 0.0372 E-score.
CAAATTCG was tested, and the binding signal was 0.213 ± 0.1 E-score.
With ATAACGCA the binding signal was 0.2 ± 0.0382 E-score.
With AAGTAATC the binding signal was 0.337 ± 0.0373 E-score.
In the case of CAAATTAC, the binding signal is reported as 0.275 ± 0.0131 E-score.
For AGAATTTG, the binding signal was 0.293 ± 0.0716 E-score.
AAGAGATT showed a binding signal of 0.4 ± 0.035 E-score.
In the case of AGATCTCA, the binding signal is reported as 0.413 ± 0.0152 E-score.
With ATTGCGGA the binding signal was 0.359 ± 0.0313 E-score.
For ATAATCTC, the binding signal was 0.346 ± 0.064 E-score.
ATATCCAA was tested, and the binding signal was 0.407 ± 0.00723 E-score.
In the case of ATTTGCAA, the binding signal is reported as 0.304 ± 0.00257 E-score.
For AGATATCA, the binding signal was 0.434 ± 0.0219 E-score.
CAGATCCG was tested, and the binding signal was 0.266 ± 0.0152 E-score.
Work on ATCAGTGA yielded a binding signal of 0.218 ± 0.0932 E-score.
AATCAACT showed a binding signal of 0.274 ± 0.00959 E-score.
Work on ATACGTTA yielded a binding signal of 0.277 ± 0.00931 E-score.
ATTACCTG gave a binding signal of 0.213 ± 0.0963 E-score.
With ACATATCC the binding signal was 0.214 ± 0.0275 E-score.
ATTACCCC showed a binding signal of 0.247 ± 0.0858 E-score.
AAATCGGG showed a binding signal of 0.354 ± 0.0193 E-score.
Sequence ATATCCGG has a binding signal of 0.436 ± 0.0135 E-score.
AGATCGGA was tested, and the binding signal was 0.277 ± 0.0345 E-score.
With ATATAAAA the binding signal was 0.212 ± 0.0169 E-score.
With AGACAGAT the binding signal was 0.222 ± 0.0932 E-score.
AGATTCCA showed a binding signal of 0.433 ± 0.0111 E-score.
ATATCCTA showed a binding signal of 0.416 ± 0.0447 E-score.
With AATCCCGG the binding signal was 0.326 ± 0.0261 E-score.
CACAATCC gave a binding signal of 0.366 ± 0.0571 E-score.
ACGGATAC was tested, and the binding signal was 0.2607 ± 0.00125 E-score.
Work on AGAGAATC yielded a binding signal of 0.4789 ± 0.00191 E-score.
AATCTACG was tested, and the binding signal was 0.38 ± 0.0162 E-score.
Sequence ATCGTAAT has a binding signal of 0.375 ± 0.0645 E-score.
For AATCGCGG, the binding signal was 0.317 ± 0.0232 E-score.
Work on AATCCCAT yielded a binding signal of 0.331 ± 0.00747 E-score.
With ATCGCCAA the binding signal was 0.206 ± 0.00895 E-score.
ATATCCCA gave a binding signal of 0.3708 ± 0.000904 E-score.
For AGATCGTG, the binding signal was 0.339 ± 0.0193 E-score.
Sequence CAAATCGC has a binding signal of 0.32 ± 0.038 E-score.
For AGGAAATC, the binding signal was 0.4891 ± 0.000893 E-score.
Sequence ATCCTCAA has a binding signal of 0.322 ± 0.0217 E-score.
Sequence AATCATAG has a binding signal of 0.246 ± 0.0935 E-score.
ATCTCGAC showed a binding signal of 0.34 ± 0.0977 E-score.
Sequence ATCTATCA has a binding signal of 0.276 ± 0.0314 E-score.
For AATCGCGC, the binding signal was 0.311 ± 0.0585 E-score.
With ATAATCTG the binding signal was 0.356 ± 0.0112 E-score.
For AGATTCCG, the binding signal was 0.4631 ± 0.000925 E-score.
AACGGATC showed a binding signal of 0.25 ± 0.015 E-score.
In the case of AGATCACG, the binding signal is reported as 0.26 ± 0.003 E-score.
ATCGATTA was tested, and the binding signal was 0.207 ± 0.0952 E-score.
Work on ATCTATAC yielded a binding signal of 0.231 ± 0.121 E-score.
For ATAAGGAT, the binding signal was 0.22 ± 0.0746 E-score.
AATCAACA was tested, and the binding signal was 0.259 ± 0.102 E-score.
In the case of AATCTTTC, the binding signal is reported as 0.387 ± 0.0286 E-score.
AGAATCAT showed a binding signal of 0.359 ± 0.0327 E-score.
In the case of AATCCCCC, the binding signal is reported as 0.215 ± 0.101 E-score.
AATCACGA gave a binding signal of 0.339 ± 0.0266 E-score.
AAATCCGT was tested, and the binding signal was 0.401 ± 0.0483 E-score.
In the case of AATCTGTA, the binding signal is reported as 0.414 ± 0.00915 E-score.
ATCCGCAC showed a binding signal of 0.284 ± 0.0333 E-score.
Sequence ATCCAAAA has a binding signal of 0.261 ± 0.0307 E-score.
Work on AACAGATA yielded a binding signal of 0.271 ± 0.00439 E-score.
With ACGGATAT the binding signal was 0.381 ± 0.03 E-score.
AGTGATTC showed a binding signal of 0.282 ± 0.0766 E-score.
